Laboratory results taken from PubChem BioAssay (Tox21).
Records with an inconclusive call do not appear. Calls of active or inactive are those of the source. Unless noted, calls come from the whole dose curve; as a rule, active = well fitted curve in the direction sought with a large enough effect in the repeat runs; inconclusive = weak or mixed curves; inactive = no such curve, though single readings can be large; an effect the other way counts as inactive or inconclusive.

Columns and labels:
[1] = qHTS assay to identify small molecule antagonists of the thyroid receptor (TR) signaling pathway - cell viability counter screen (AID 743064); note: nearly all actives have a fitted effect of over 50% in size
Method in brief: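 GH3.TRE-Luc rat pituitary cells dosed after 4 hr plating, co-stimulated with T3 at 1 nM final, incubated 23.5 h at 37 C. Viability measured in the same wells by CellTiter-Fluor fluorescence after 30 min further at 37 C.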

[2] = qHTS assay to identify small molecule antagonists of the thyroid receptor (TR) signaling pathway (AID 743065); note: nearly all actives have a fitted effect of over 55% in size
Method in brief: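 GH3.TRE-Luc rat pituitary cells carrying two TR response elements driving luciferase were plated for 4 h, given compound plus 1 nM T3 (final), and incubated 23.5 h at 37 C. ONE-Glo luminescence measured reporter inhibition; CellTiter-Fluor fluorescence tracked cytotoxicity.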

[3] = system: thyroid hormone receptor (rat, GH3 cells); test: qHTS assay to identify small molecule agonists of the thyroid receptor (TR) signaling pathway (AID 743066; calls by dose curve)
[4] = qHTS assay to identify small molecule antagonists of the estrogen receptor alpha (ER-alpha) signaling pathway - cell viability counter screen (AID 743074; calls by dose curve; note: nearly all actives have a fitted effect of over 45% in size)
[5] = molecular target: Estrogen receptor (Homo sapiens) (UniProt P03372); test: qHTS assay to identify small molecule agonists of the estrogen receptor alpha (ER-alpha) signaling pathway (AID 743075; calls by dose curve)
Estrogen receptor (Homo sapiens), sequence (P03372 whole entry, looked up): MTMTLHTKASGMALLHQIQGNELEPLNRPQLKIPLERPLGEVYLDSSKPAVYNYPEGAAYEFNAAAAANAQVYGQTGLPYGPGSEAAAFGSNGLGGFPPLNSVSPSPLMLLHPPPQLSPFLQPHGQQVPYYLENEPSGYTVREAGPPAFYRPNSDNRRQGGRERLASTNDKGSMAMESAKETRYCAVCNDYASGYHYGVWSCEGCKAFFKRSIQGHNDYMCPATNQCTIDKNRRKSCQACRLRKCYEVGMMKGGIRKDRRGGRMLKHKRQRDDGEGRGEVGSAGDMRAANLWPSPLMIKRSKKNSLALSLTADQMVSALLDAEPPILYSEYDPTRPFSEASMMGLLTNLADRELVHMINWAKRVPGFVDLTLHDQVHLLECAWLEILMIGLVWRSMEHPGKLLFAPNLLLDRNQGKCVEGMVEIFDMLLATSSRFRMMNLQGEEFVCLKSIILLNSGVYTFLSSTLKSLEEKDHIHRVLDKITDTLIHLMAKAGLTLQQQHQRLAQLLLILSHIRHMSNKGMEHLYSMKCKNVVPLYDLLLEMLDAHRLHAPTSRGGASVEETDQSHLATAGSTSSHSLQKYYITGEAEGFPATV

[6] = molecular target: Estrogen receptor (Homo sapiens) (UniProt P03372); test: qHTS assay to identify small molecule agonists of the estrogen receptor alpha (ER-alpha) signaling pathway using the BG1 cell line (AID 743079); details: BG1Luc4E2 cells, ERE-luciferase agonist, 22 h; note: nearly all actives have a fitted effect of over 20% in size
[7] = qHTS assay to identify small molecule antagonists of the estrogen receptor alpha (ER-alpha) signaling pathway using the BG1 cell line (AID 743080; calls by dose curve; note: nearly all actives have a fitted effect of over 25% in size)
Method in brief: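 Antagonist mode: compounds in DMSO were pinned onto BG1-Luc-4E2 cells alongside 17beta-estradiol agonist, incubated 21.5 h, and ERE-driven luciferase measured with ONE-Glo. Cytotoxicity was multiplexed using CellTiter-Fluor fluorescence.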

[8] = qHTS assay to identify small molecule antagonists of the estrogen receptor alpha (ER-alpha) signaling pathway using the BG1 cell line - cell viability counter screen (AID 743081);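 note: compound given together with 17beta-estradiol as the ER stimulus; nearly all actives have a fitted effect of over 45% in size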
[9] = qHTS assay to identify aromatase inhibitors - cell viability counter screen (AID 743084);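 note: cells stimulated with testosterone during compound exposure; nearly all actives have a fitted effect of over 55% in size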
[10] = molecular target: Aryl hydrocarbon receptor (Homo sapiens) (UniProt P35869); test: qHTS assay to identify small molecule that activate the aryl hydrocarbon receptor (AhR) signaling pathway (AID 743085); note: nearly all actives have a fitted effect of over 15% in size; note: potency is the fitted concentration of half-maximal effect;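 for activation: HG2L7.5c1 human HepG2 liver cells with stably integrated DRE-driven firefly reporter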
Aryl hydrocarbon receptor (Homo sapiens), sequence (P35869 whole entry, looked up): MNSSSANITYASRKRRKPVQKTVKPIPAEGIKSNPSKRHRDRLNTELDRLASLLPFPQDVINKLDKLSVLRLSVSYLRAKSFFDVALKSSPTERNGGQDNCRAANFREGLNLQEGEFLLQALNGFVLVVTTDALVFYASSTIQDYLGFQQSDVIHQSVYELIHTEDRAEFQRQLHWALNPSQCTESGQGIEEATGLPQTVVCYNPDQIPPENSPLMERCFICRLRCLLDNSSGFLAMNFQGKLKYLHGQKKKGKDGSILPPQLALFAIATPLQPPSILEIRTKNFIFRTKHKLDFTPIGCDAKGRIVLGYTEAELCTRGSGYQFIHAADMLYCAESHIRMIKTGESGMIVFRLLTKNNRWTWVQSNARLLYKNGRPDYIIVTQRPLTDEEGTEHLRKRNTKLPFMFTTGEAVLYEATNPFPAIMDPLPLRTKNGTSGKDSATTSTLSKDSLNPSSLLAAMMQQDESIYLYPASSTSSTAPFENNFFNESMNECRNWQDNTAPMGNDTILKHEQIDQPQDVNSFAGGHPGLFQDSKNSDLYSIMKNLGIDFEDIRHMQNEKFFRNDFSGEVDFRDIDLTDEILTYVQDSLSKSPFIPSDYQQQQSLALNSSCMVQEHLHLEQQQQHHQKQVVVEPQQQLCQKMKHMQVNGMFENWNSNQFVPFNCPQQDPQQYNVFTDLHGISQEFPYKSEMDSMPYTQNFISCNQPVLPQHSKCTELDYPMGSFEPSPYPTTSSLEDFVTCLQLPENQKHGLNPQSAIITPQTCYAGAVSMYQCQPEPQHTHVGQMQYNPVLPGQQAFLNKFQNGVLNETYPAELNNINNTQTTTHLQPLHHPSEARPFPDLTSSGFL
Method in brief: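 HepG2 cells stably carrying a 20-DRE firefly luciferase reporter (HG2L7.5c1) treated with compound for 24 hr at 37C. Luciferase read by ONE-Glo luminescence, with CellTiter-Fluor viability read first.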

[11] = qHTS assay to identify small molecule that activate the aryl hydrocarbon receptor (AhR) signaling pathway - cell viability counter screen (AID 743086);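 note: HepG2 liver cells carrying the AhR DRE luciferase reporter; nearly all actives have a fitted effect of over 45% in size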
Method in brief: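 HepG2-AhR-luc (HG2L7.5c1) cells, 4000/well, were preincubated 5 h at 37C, exposed to compound in qHTS format for 24 hr at 37C, then given CellTiter-Fluor for 30 min; viability was read as fluorescence in the reporter wells.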

[12] = qHTS assay to identify small molecule antagonists of the peroxisome proliferator-activated receptor gamma (PPARg) signaling pathway - cell viability counter screen (AID 743194); details: Potency: co-treated with 50 nM rosiglitazone; note: nearly all actives have a fitted effect of over 55% in size
Method in brief: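 PPARg-UAS-bla HEK293H cells were plated, rested 5 h at 37 C, then treated with compounds plus rosiglitazone (50 nM final) for 17 h at 37 C; viability was then read by CellTiter-Glo luminescence after 30 min at room temperature.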

[13] = qHTS assay for small molecule agonists of the antioxidant response element (ARE) signaling pathway (AID 743202; active = well fitted activation curve with a large enough effect in the signal ratio in the repeat runs, not every such curve was filed as active; the % refers to the signal ratio; note: potency is the fitted concentration of half-maximal effect)
Method in brief: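 Read-out: LiveBLAzer B/G FRET substrate fluorescence after 2 h at room temperature, following 16 h compound treatment at 37 C of HepG2 cells carrying an ARE-driven beta-lactamase reporter.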

[14] = qHTS assay for small molecule agonists of the antioxidant response element (ARE) signaling pathway - cell viability counter screen (AID 743203; calls by dose curve; note: nearly all actives have a fitted effect of over 55% in size)
Method in brief: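 Following 16 hrs of compound treatment at 37C, HepG2 cells with an ARE-controlled beta-lactamase gene were lysed with CellTiter-Glo. Luminescence was read after 30 min at room temperature.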

[15] = qHTS assay for small molecule activators of the heat shock response signaling pathway (AID 743210; active = well fitted activation curve with a large enough effect in the signal ratio in the repeat runs, with a control signal flat, not every such curve was filed as active; the % refers to the signal ratio)
Method in brief: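 HSE-bla HeLa cells (beta-lactamase reporter under heat shock response elements) were exposed to compounds for 5 h at 37 C, then loaded with LiveBLAzer B/G FRET substrate for 2.5 h at room temperature before fluorescence reading.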

[16] = molecular target: Aromatase (Homo sapiens) (UniProt P11511); test: qHTS assay to identify aromatase inhibitors (AID 743083); note: nearly all actives have a fitted effect of over 55% in size
Aromatase (Homo sapiens), sequence (P11511 whole entry, looked up): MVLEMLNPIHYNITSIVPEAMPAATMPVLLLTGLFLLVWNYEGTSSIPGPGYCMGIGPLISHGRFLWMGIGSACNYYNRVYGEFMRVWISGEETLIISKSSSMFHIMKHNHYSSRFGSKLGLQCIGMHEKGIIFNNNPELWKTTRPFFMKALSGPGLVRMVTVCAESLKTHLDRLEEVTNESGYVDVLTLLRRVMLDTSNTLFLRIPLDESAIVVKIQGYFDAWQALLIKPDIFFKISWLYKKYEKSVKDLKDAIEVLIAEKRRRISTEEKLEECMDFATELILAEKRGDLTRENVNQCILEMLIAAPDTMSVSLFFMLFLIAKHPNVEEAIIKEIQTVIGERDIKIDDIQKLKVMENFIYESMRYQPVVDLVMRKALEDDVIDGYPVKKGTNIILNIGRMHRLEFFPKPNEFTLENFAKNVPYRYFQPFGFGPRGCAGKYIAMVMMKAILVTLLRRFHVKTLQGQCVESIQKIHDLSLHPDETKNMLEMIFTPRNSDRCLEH

[17] = molecular target: Peroxisome proliferator-activated receptor gamma (Homo sapiens) (UniProt P37231); test: qHTS assay to identify small molecule agonists of the peroxisome proliferator-activated receptor gamma (PPARg) signaling pathway (AID 743094; active = well fitted activation curve with a large enough effect in the signal ratio in the repeat runs, not every such curve was filed as active; the % refers to the signal ratio)
Peroxisome proliferator-activated receptor gamma (Homo sapiens), sequence (P37231 whole entry, looked up): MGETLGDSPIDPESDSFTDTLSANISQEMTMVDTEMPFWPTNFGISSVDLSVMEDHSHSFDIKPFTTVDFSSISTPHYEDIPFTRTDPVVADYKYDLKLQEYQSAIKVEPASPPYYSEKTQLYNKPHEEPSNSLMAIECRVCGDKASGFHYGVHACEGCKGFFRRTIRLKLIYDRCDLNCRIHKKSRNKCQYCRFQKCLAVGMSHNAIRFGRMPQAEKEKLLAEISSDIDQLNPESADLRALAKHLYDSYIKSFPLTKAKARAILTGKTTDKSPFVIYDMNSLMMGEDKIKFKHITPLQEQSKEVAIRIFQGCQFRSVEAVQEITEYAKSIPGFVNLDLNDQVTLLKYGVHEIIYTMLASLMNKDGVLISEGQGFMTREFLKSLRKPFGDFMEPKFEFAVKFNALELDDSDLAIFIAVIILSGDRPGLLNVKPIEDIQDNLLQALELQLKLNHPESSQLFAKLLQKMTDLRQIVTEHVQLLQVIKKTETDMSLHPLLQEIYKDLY
Method in brief: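 Compounds dissolved in DMSO were added to PPARg UAS-bla HEK293H cells for 17 h at 37C, and reporter expression was quantified by fluorescence intensity after 1 h with LiveBLAzer B/G FRET substrate.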

[18] = molecular target: Peroxisome proliferator-activated receptor gamma (Homo sapiens) (UniProt P37231); test: qHTS assay to identify small molecule antagonists of the peroxisome proliferator-activated receptor gamma (PPARg) signaling pathway (AID 743191; calls by dose curve; note: nearly all actives have a fitted effect of over 30% in size)
Method in brief: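 GeneBLAzer PPARg UAS-bla HEK293H cells carrying a UAS-driven beta-lactamase reporter were plated at 3000 cells/well, preincubated 5 h at 37C, then given compound for 17 h at 37C; LiveBLAzer B/G FRET substrate was read after 1 h at room temperature.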

[19] = qHTS assay for small molecule activators of the heat shock response signaling pathway - cell viability counter screen (AID 743209); note: nearly all actives have a fitted effect of over 50% in size
Method in brief: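 Readout: CellTiter-Glo luminescence, 30 min at room temperature. System: HSE-bla HeLa cells, 1500/well, plated overnight. Treatment: compounds in DMSO, 5 h at 37 C.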

[20] = molecular target: Estrogen receptor (Homo sapiens) (UniProt P03372); test: qHTS assay to identify small molecule antagonists of the estrogen receptor alpha (ER-alpha) signaling pathway (AID 743069; active = well fitted curve in the direction sought with a large enough effect in the signal ratio in the repeat runs, not every such curve was filed as active; the % refers to the signal ratio)
Method in brief: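 HEK293 cells stably carrying an ER-alpha-UAS-bla beta-lactamase reporter were pre-cultured overnight in 2% charcoal-stripped FBS medium. Test compounds in DMSO were added together with 17beta-estradiol for 18 hr at 37C. Read-out was fluorescence after 2 hr with LiveBLAzer B/G FRET substrate at room temperature.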
% is set by controls: 0 for no effect and ±100 for the full control effect.

O=C(Nc1ccccc1)c1ccccc1I
inactive: Potency [1] | Potency [2] | Potency [3] | outcome [4] | Potency [5] | activation ([6]; at 70.3 µM (top of the series)) 0.753% | Potency [7] | Potency [8] | Potency [9] | outcome [11] | Potency [12] | Potency [14] | outcome [15]
active: Potency [10] 48.6 µM | Potency [13] 21.7 µM

O=[N+]([O-])c1ccc2c3c(cccc13)CC2
inactive: Potency [1] | Potency [2] | Potency [3] | outcome [4] | Potency [5] | activation ([6]; at 70.3 µM (top of the series)) -4.67% | Potency [7] | Potency [8] | Potency [16] | Potency [9] | outcome [11] | outcome [17] | Potency [18] | Potency [12] | Potency [14]

CCC/C(=N\OCC)C1=C(O)CC(CC(C)SCC)CC1=O (stereo not drawn)
inactive: Potency [1] | Potency [2] | Potency [3] | outcome [4] | Potency [5] | activation ([6]; at 95 µM (top of the series)) -1.67% | Potency [7] | Potency [8] | Potency [16] | Potency [9] | Potency [10] | outcome [11] | outcome [17] | Potency [18] | Potency [12] | Potency [14] | Potency [19]

ClC(Cl)C(Cl)Cl
inactive: Potency [1] | Potency [2] | Potency [3] | outcome [4] | Potency [5] | activation ([6]; at 95 µM (top of the series)) -0.198% | Potency [8] | Potency [16] | Potency [9] | Potency [10] | outcome [11] | outcome [17] | Potency [12] | Potency [13] | Potency [14] | outcome [15]

N#Cc1ccncc1
inactive: Potency [1] | Potency [2] | Potency [3] | outcome [4] | Potency [5] | activation ([6]; at 95 µM (top of the series)) 1.2% | Potency [7] | Potency [8] | Potency [16] | Potency [9] | Potency [10] | outcome [11] | outcome [17] | Potency [18] | Potency [13] | Potency [14] | Potency [19] | outcome [15]

CC(=O)CC(c1ccc(Cl)cc1)c1c(O)c2ccccc2oc1=O (stereo not drawn)
inactive: Potency [1] | Potency [2] | Potency [3] | outcome [4] | Potency [5] | activation ([6]; at 95 µM (top of the series)) -6.05% | Potency [8] | Potency [16] | Potency [9] | Potency [10] | outcome [11] | Potency [18] | Potency [12] | Potency [14] | Potency [19]

CCCCc1ccc(O)cc1
inactive: Potency [1] | Potency [2] | Potency [3] | outcome [4] | Potency [5] | activation ([6]; at 70.3 µM (top of the series)) 12.6% | Potency [7] | Potency [8] | Potency [9] | outcome [11] | outcome [17] | Potency [18] | Potency [12] | Potency [14] | outcome [15]

CC1(C)C(=O)NC(=O)NC1=O
inactive: Potency [1] | Potency [2] | Potency [3] | Potency [20] | Potency [5] | activation ([6]; at 70.3 µM (top of the series)) -7.44% | Potency [7] | Potency [8] | Potency [16] | Potency [9] | Potency [10] | outcome [11] | outcome [17] | Potency [12] | Potency [14] | Potency [19] | outcome [15]
